About 8,600 (12%) of roughly 69,000 compounds showed an effect of 50% or more. This excerpt belongs to a sample that is enriched for strong results.
Tested on: Plasmodium berghei
Test: Screen against P. berghei liver stage (PbLuc), transformed with Luciferase, at 10uM
Assay type: functional, HepG2
Details: tested at 10 uM

SMILES	INHIBITION [%]
O=C(Cc1ccccc1F)N1CCC[C@@H]1Cn1c(=O)oc2ccccc21	-12
CC(C)n1cnnc1CN1CCC2(CCCN(C3CCCCC3)C2=O)C1 (configuration not stated)	-64.1
CCn1cc(NC(=O)N2CCN(CCSc3ccccc3)CC2)cn1	-32.35
N#Cc1c(Cl)nsc1NCC1(c2ccccc2)CCC1	84
COc1ccc(-c2cc(C3CCOC3)c(C#N)c(N)n2)cn1 (configuration not stated)	6.69
CC(C)=CCN1CCN(C(=O)C2CC2)CC1	21.5
COCC(=O)N(C)Cc1nc(N(C)C)ncc1-c1ccncc1	-3.53
CC(C)N1CCc2ncn(C)c2C1C(=O)NCCN1CCCC1 (configuration not stated)	67.4
N#Cc1cccc(C(=O)N2CCN(c3ncccn3)CC2)c1	62.1
O=C(C1CCC1)N1C[C@@H]2CN(c3ccccc3)C(=O)[C@@H]2C1	46.9
Cc1nc(CN2CCCC(Cn3cncn3)C2)no1 (configuration not stated)	34.7
CCc1nccn1-c1cncc(C2CCN(C(=O)COC)CC2)n1	-22.6
CCN1CCOC(CNCc2ccccn2)C1 (configuration not stated)	33
O=C(CN1CCC(c2ccnn2CCO)CC1)NCc1ccco1	58.5
Cc1nc(Nc2cnccn2)cc(C2CN(C(C)C)C2)n1	-21.4
Cc1ccc2c(c1)N(C(=O)C1CCCOC1)CCC2 (configuration not stated)	-27

SMILES	INHIBITION [%]
CNc1cc(C)nc(C2COCCN2Cc2csc(C)n2)n1 (configuration not stated)	53.6
Cc1cc2n(n1)[C@@H](C(F)(F)F)C[C@@H](C1CCN(C(=O)C(C)C)CC1)N2	-26.2
COc1cc(C(=O)N(C2CC2)C2CC(=O)NC2=O)ccc1C (configuration not stated)	31
COCCC(=O)NCCc1nc(N(C)C)ncc1-c1ccncc1	2.5
Cn1cnc(S(=O)(=O)N2CCCC2c2ccnc3nccn23)c1 (configuration not stated)	23.84
CC(=O)N1CCc2nnc(C3CCCCN3CC3CCCCC3)n2CC1 (configuration not stated)	42.4
O=C1NCCN1C1CCN(Cc2coc(-c3ccccc3)n2)CC1	33.3
Cc1cc2c(cc1CNC(Cc1cccs1)c1nccs1)OCO2 (configuration not stated)	28.375
COc1cccc(S(=O)(=O)NC(=O)COC2CCCCC2)c1	1.78
O=C1CN(C(=O)c2cccc(OCc3cscn3)c2)CCN1	61.5
Cc1ccc(NC2CCN(C(=O)c3ccnc(N(C)C)c3)CC2)nn1	-115
CC(=O)Nc1nc(C(=O)Nc2ccc(N3CCCCC3)nc2)cs1	78.1
COc1ccccc1OCCc1cc(C2CCNC2)n[nH]1 (configuration not stated)	41.2
O=C(O)c1cnc(-c2cccc3c2CCNC3)c(Cl)c1	2.15
CCCc1cnc(C)nc1N1CCC(Cn2cc(CO)nn2)CC1	50.2
Cc1cnn(CC2CN(CCS(C)(=O)=O)CCO2)c1 (configuration not stated)	-31.4

Source: ChEMBL document CHEMBL4513216, “Probing the Open Global Health Chemical Diversity Library for Multistage-Active Starting Points for Next-Generation Antimalarials” (ACS Infect Dis, 2020)
